{"source": "PubChem BioAssay (NCATS)", "note": "Results filed as inconclusive are left out. A number with no mark means an inactive call. Calls come from the whole dose curve; as a rule, active = well fitted cell-killing curve with a large enough effect; inconclusive = small, poorly fitted or top-dose-only effect; inactive = flat fitted curve, though single readings scatter. % is set by controls: 0 for no effect and ±100 for the full control effect."}
{"assay": "qHTS of pediatric cancer cell lines to identify multiple opportunities for drug repurposing: Primary screen for control Hh wild type fibroblast cells (AID 1347106);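 note: a drop in luminescence marks cytotoxicity and a rise apparent proliferation; nearly all actives have a fitted effect of over 55% in size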", "details": "Hh wild-type fibroblast viability, CellTiter-Glo luminescence, 48 h; series mostly up to 46 µM; activity change, negative = cytotoxic: at the top concentration", "method_in_brief": "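Cells (500-1,000/well) in growth media were settled 5 h at 37 degrees C, then given compounds for 48 h. Viability was read as CellTiter-Glo luminescence. Primary runs used MIPE at 11 points (0.78 nM-46 µM) and NPC at 8 points (0.59 nM-46 µM); follow-ups used 11 points.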", "units": {"activity change, negative = cytotoxic": "%"}}
{"molecule": "CCCC(=O)O[C@]1(C(=O)CCl)[C@@H](C)C[C@H]2[C@@H]3CCC4=CC(=O)C=C[C@]4(C)[C@@]3(F)C(=O)C[C@@]21C", "activity change, negative = cytotoxic": -2.72}
{"molecule": "COc1ccc2c(c1)CCCC2=O", "activity change, negative = cytotoxic": 12.1}
{"molecule": "COC(=O)c1cc(Cl)c(NC(C)=O)cc1OC", "activity change, negative = cytotoxic": 4.47}
{"molecule": "CC(=O)/C=C/C=C1/C2CCC(C2)C1(C)C", "note": "(stereo unspecified)", "activity change, negative = cytotoxic": -1.14}
{"molecule": "C#Cc1ccc(-c2ccccc2F)cc1", "activity change, negative = cytotoxic": 5.01}
{"molecule": "CC(C(O)c1ccccc1)N(C)CCOC(c1ccccc1)c1ccccc1", "note": "(stereo unspecified)", "activity change, negative = cytotoxic": -7.14}
{"molecule": "CC[C@@H]([C@H](C)O)n1ncn(-c2ccc(N3CCN(c4ccc(OC[C@@H]5CO[C@@](Cn6cncn6)(c6ccc(F)cc6F)C5)cc4)CC3)cc2)c1=O", "activity change, negative = cytotoxic": 9.89}
{"molecule": "CCOC(=O)N1CCC(Nc2ccc(Cl)cc2N)CC1", "activity change, negative = cytotoxic": -2.26}
{"molecule": "CCCCN(CCN(CCCC)C(=O)N1CCOCC1)C(=O)N1CCOCC1", "activity change, negative = cytotoxic": -3.12}
{"molecule": "CCCC(=O)O[C@]1(C(=O)CC)CC[C@H]2[C@@H]3CCC4=CC(=O)CC[C@]4(C)[C@H]3[C@@H](O)C[C@@]21C", "activity change, negative = cytotoxic": -2.31}
{"molecule": "O=C1NC2CCCCN2C12CCN(CCCN1c3ccccc3CCc3ccc(Cl)cc31)CC2", "note": "(stereo unspecified)", "activity change, negative = cytotoxic": -10}
{"molecule": "CC(C)(C)C(=O)OCOC(=O)C1N2C(=O)CC2S(=O)(=O)C1(C)C", "note": "(stereo unspecified)", "activity change, negative = cytotoxic": 11.2}
{"molecule": "OC(CCCN1CCCCC1)(c1ccccc1)c1ccccc1", "activity change, negative = cytotoxic": 0.366}
{"molecule": "O=C(O)CCC(=O)OC[C@@H](NC(=O)C(Cl)Cl)[C@H](O)c1ccc([N+](=O)[O-])cc1", "activity change, negative = cytotoxic": -4.81}
{"molecule": "Cc1cc(C(C)(C)C)c(O)c(C(C)(C)C)c1", "activity change, negative = cytotoxic": -1.43}
{"molecule": "CC(C)(C)C1CCC(CC2=C(O)c3ccccc3C(=O)C2=O)CC1", "note": "(stereo unspecified)", "activity change, negative = cytotoxic": 8.02}
